The record followed here is article PMC5700166.

The target of the experiment is T1, GST-Nv-NF-kB (Cys allele) (Nematostella vectensis, UniProt E5G601 2-411).
T1 sequence: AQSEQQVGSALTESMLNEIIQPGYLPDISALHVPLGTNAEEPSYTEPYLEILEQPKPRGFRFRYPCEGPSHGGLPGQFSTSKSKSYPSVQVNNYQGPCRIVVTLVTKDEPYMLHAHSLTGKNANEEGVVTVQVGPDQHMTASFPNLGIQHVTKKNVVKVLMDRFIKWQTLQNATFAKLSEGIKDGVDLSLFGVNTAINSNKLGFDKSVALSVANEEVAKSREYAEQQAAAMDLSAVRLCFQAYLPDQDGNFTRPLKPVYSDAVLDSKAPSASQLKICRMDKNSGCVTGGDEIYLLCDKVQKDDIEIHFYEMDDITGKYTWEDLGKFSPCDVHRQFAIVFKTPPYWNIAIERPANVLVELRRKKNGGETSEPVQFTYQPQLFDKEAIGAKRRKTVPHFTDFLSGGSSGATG
Description: protein-binding microarray (PBM); PBM: ~300 nM protein, 6 mM HEPES pH 7.8, 80 mM KCl, 0.5 mM EDTA, 0.5 mM EGTA, 6% glycerol, 35 ng/ul poly-dIdC, 1% milk, 1 h, room temperature; Ap Aiptasia and Nv Nematostella (sea anemones) / Co Capsaspora / Aq Amphimedon (sponge) / Dm Drosophila / Hu human; RHD is the Rel homology domain; high values mean tight binding. Particulars: dsDNA, one strand shown.
The sequence “CCGATTAACATCATCAGGGAAAATGATGTTAATCGGGTCTTGATTCGCTTGACGCTGCTG” returned a binding signal of 4.35 z-score.

Take “CCGATTAACATCAGGGACAAAAATGATGTTAATCGGGTCTTGATTCGCTTGACGCTGCTG”: the binding signal was found to be 3.15 z-score.

As to “CCGATTAACATCAGGTCGGGAAATGATGTTAATCGGGTCTTGATTCGCTTGACGCTGCTG”, the binding signal came to 2.6 z-score.

For “CCGATTAACATCAATCGGGAAATTGATGTTAATCGGGTCTTGATTCGCTTGACGCTGCTG”, the binding signal worked out at 3.45 z-score.

For “CCGATTAACATCAGGGAAAAGGATGATGTTAATCGGGTCTTGATTCGCTTGACGCTGCTG”, the binding signal was found to be 3.4 z-score.

For “CCGATTAACATCAATTCCCGTACTGATGTTAATCGGGTCTTGATTCGCTTGACGCTGCTG”, the binding signal stood at 2.92 z-score.

Consider “CCGATTAACATCAGATTTCTCCCTGATGTTAATCGGGTCTTGATTCGCTTGACGCTGCTG”, for which the binding signal amounted to 3.11 z-score.

Consider “CCGATTAACATCAATTTACCCACTGATGTTAATCGGGTCTTGATTCGCTTGACGCTGCTG”, for which the binding signal was 1.68 z-score.

Regarding “CCGATTAACATCAACTGGGAAAATGATGTTAATCGGGTCTTGATTCGCTTGACGCTGCTG”, the binding signal came out at 3.04 z-score.

With “CCGATTAACATCAAGCGTTTCCCTGATGTTAATCGGGTCTTGATTCGCTTGACGCTGCTG”, the binding signal came out at 3.6 z-score.

“CCGATTAACATCACTTTCCCAAATGATGTTAATCGGGTCTTGATTCGCTTGACGCTGCTG” displayed a binding signal of 2.64 z-score.

“CCGATTAACATCATCTGGGAAAATGATGTTAATCGGGTCTTGATTCGCTTGACGCTGCTG”: the binding signal came out at 2.91 z-score.

Turning to “CCGATTAACATCAGGGACGGAAATGATGTTAATCGGGTCTTGATTCGCTTGACGCTGCTG”, the binding signal was 3.44 z-score.

As for “CCGATTAACATCAGGGAAAAGAATGATGTTAATCGGGTCTTGATTCGCTTGACGCTGCTG”, the binding signal is 4.22 z-score.

Take “CCGATTAACATCAAATGTGGGAATGATGTTAATCGGGTCTTGATTCGCTTGACGCTGCTG”: the binding signal is 1.53 z-score.

The sequence “CCGATTAACATCAAAGCATTCCCTGATGTTAATCGGGTCTTGATTCGCTTGACGCTGCTG” yielded a binding signal of 3.04 z-score.

“CCGATTAACATCAACATGGGAAATGATGTTAATCGGGTCTTGATTCGCTTGACGCTGCTG” gave a binding signal of 2.51 z-score.

Sequence “CCGATTAACATCAGGGAAAGGTATGATGTTAATCGGGTCTTGATTCGCTTGACGCTGCTG” yielded a binding signal of 3.44 z-score.

For the sequence “CCGATTAACATCACCGCTTCCCTTGATGTTAATCGGGTCTTGATTCGCTTGACGCTGCTG”, the binding signal is 1.86 z-score.

“CCGATTAACATCATGCCCGGGAATGATGTTAATCGGGTCTTGATTCGCTTGACGCTGCTG” had a binding signal of 1.27 z-score.

Sequence “CCGATTAACATCATGGTGGGAAATGATGTTAATCGGGTCTTGATTCGCTTGACGCTGCTG” showed a binding signal of 2.69 z-score.

“CCGATTAACATCAAATCGGGAAATGATGTTAATCGGGTCTTGATTCGCTTGACGCTGCTG” had a binding signal of 3.49 z-score.

“CCGATTAACATCACATGGGAAACTGATGTTAATCGGGTCTTGATTCGCTTGACGCTGCTG” showed a binding signal of 2.14 z-score.

“CCGATTAACATCACTCCCTAAAATGATGTTAATCGGGTCTTGATTCGCTTGACGCTGCTG”: the binding signal is 2.35 z-score.

In turn, “CCGATTAACATCATTTCCCTTGATGATGTTAATCGGGTCTTGATTCGCTTGACGCTGCTG” had a binding signal of 4.19 z-score.

“CCGATTAACATCAAACAGGGAAATGATGTTAATCGGGTCTTGATTCGCTTGACGCTGCTG” displayed a binding signal of 4.69 z-score.

“CCGATTAACATCACCCAGTTCCCTGATGTTAATCGGGTCTTGATTCGCTTGACGCTGCTG” had a binding signal of 1.21 z-score.

For “CCGATTAACATCATGGGGACGACTGATGTTAATCGGGTCTTGATTCGCTTGACGCTGCTG”, the binding signal was 3.19 z-score.

For “CCGATTAACATCAAGCCCCCCCCTGATGTTAATCGGGTCTTGATTCGCTTGACGCTGCTG”, the binding signal is 4.21 z-score.

The sequence “CCGATTAACATCACGGTGGGAAATGATGTTAATCGGGTCTTGATTCGCTTGACGCTGCTG” came in with a binding signal of 2.39 z-score.

The sequence “CCGATTAACATCAGTACGGGAAATGATGTTAATCGGGTCTTGATTCGCTTGACGCTGCTG” showed a binding signal of 3.11 z-score.

Take “CCGATTAACATCAACATGGGAATTGATGTTAATCGGGTCTTGATTCGCTTGACGCTGCTG”: the binding signal came out at 2.42 z-score.

“CCGATTAACATCATGGAGGGAGGTGATGTTAATCGGGTCTTGATTCGCTTGACGCTGCTG” gave a binding signal of 1.62 z-score.

The sequence “CCGATTAACATCATGGGAAGGTTTGATGTTAATCGGGTCTTGATTCGCTTGACGCTGCTG” displayed a binding signal of 1.55 z-score.

The sequence “CCGATTAACATCAGGGAAAGGAATGATGTTAATCGGGTCTTGATTCGCTTGACGCTGCTG” gave a binding signal of 3.07 z-score.

In turn, “CCGATTAACATCAGAGTTTCCCATGATGTTAATCGGGTCTTGATTCGCTTGACGCTGCTG” registered a binding signal of 3.42 z-score.

“CCGATTAACATCAGGGAATTAGATGATGTTAATCGGGTCTTGATTCGCTTGACGCTGCTG”: the binding signal was determined as 3.48 z-score.

Regarding “CCGATTAACATCACATCTTTCCCTGATGTTAATCGGGTCTTGATTCGCTTGACGCTGCTG”, the binding signal amounted to 3.96 z-score.

In turn, “CCGATTAACATCAACTCGGGAAATGATGTTAATCGGGTCTTGATTCGCTTGACGCTGCTG” had a binding signal of 2.75 z-score.

“CCGATTAACATCAACTTTCCCAGTGATGTTAATCGGGTCTTGATTCGCTTGACGCTGCTG” registered a binding signal of 2 z-score.
